# Reference: PubChem BioAssay AID1159580 (chemical genetic matrix, 2015)
# The whole screen tested about 5,500 compounds, of which about 2,000 (36%) were called active. Inconclusive results (about 18%) are left out. The list shows a part of the results. Unmarked numbers belong to inactive results. Rule as the data show it: active = normalized growth mostly below about 0.91 (no sharp cut-off); inconclusive = no clear call, values can overlap the other calls; inactive = mostly above about 0.92.
# Assay: chemical genetic growth profiling, strain panel (AID 1159580);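 also: tested at 20 µM; growth read once vehicle control cultures reached saturation at 30 °C; 1 = growth at the plate median or of vehicle wells; lower values mean less growth of the strain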
# Settings: S. cerevisiae deletion strains, growth OD
# [1] = locus YAR019C, strain CDC15, hits give low values
# [2] = locus YBL105C, strain PKC1, hits give low values
# [3] = locus YBR135W, strain CKS1, hits give low values
# [4] = locus YBR136W, strain MEC1, hits give low values
# [5] = locus YBR160W, strain CDC28, hits give low values
# [6] = locus YDL017W, strain CDC7, hits give low values
# [7] = locus YDL028C, strain MPS1, hits give low values
# [8] = locus YDL101C, strain DUN1, hits give low values
# [9] = locus YDL108W, strain KIN28, hits give low values
# [10] = locus YDL132W, strain cdc53, hits give low values
# [11] = locus YDL214C, strain PRR2, hits give low values
# [12] = locus YDR052C, strain DBF4, hits give low values
# [13] = locus YDR054C, strain cdc34, hits give low values
# [14] = locus YDR226W, strain ADK1, hits give low values
# [15] = locus YDR477W, strain SNF1, hits give low values
# [16] = locus YER123W, strain YCK3, hits give low values
# [17] = locus YER133W, strain GLC7, hits give low values
# [18] = locus YFL009W, strain cdc4, hits give low values
# [19] = locus YFL029C, strain CAK1, hits give low values
# [20] = locus YFR003C, strain YPI1, hits give low values
# [21] = locus YFR019W, strain FAB1, hits give low values
# [22] = locus YFR028C, strain CDC14, hits give low values
# [23] = locus YGR040W, strain KSS1, hits give low values
# [24] = locus YGR052W, strain FMP48, hits give low values
# [25] = locus YGR092W, strain DBF2, hits give low values
# [26] = locus YHR030C, strain SLT2, hits give low values
# [27] = locus YHR079C, strain IRE1, hits give low values
# [28] = locus YHR082C, strain KSP1, hits give low values
# [29] = locus YHR205W, strain SCH9, hits give low values
# [30] = locus YIL147C, strain SLN1, hits give low values
# [31] = locus YJL095W, strain BCK1, hits give low values
# [32] = locus YJL128C, strain PBS2, hits give low values
# [33] = locus YJL157C, strain FAR1, hits give low values
# [34] = locus YJR016C, strain ILV3, hits give low values
# [35] = locus YJR066W, strain TOR1 (second series), hits give low values
# [36] = locus YJR066W, strain TOR1, hits give low values
# [37] = locus YKL048C, strain ELM1, hits give low values
# [38] = locus YKL067W, strain YNK1, hits give low values
# [39] = locus YKL101W, strain HSL1, hits give low values
# [40] = locus YKL193C, strain SDS22, hits give low values
# [41] = locus YKL203C, strain TOR2, hits give low values
# [42] = locus YLR133W, strain CKI1, hits give low values
# [43] = locus YLR403W, strain SFP1, hits give low values
# [44] = locus YML070W, strain DAK1, hits give low values
# [45] = locus YMR001C, strain CDC5, hits give low values
# [46] = locus YMR205C, strain PFK2 (second series), hits give low values
# [47] = locus YMR277W, strain FCP1, hits give low values
# [48] = locus YNL006W, strain LST8, hits give low values
# [49] = locus YNL020C, strain ARK1, hits give low values
# [50] = locus YNL161W, strain CBK1, hits give low values
# [51] = locus YNL183C, strain NPR1, hits give low values
# [52] = locus YNL207W, strain RIO2, hits give low values
# [53] = locus YNL222W, strain SSU72, hits give low values
# [54] = locus YNL307C, strain MCK1 (second series), hits give low values
# [55] = locus YOL078W, strain AVO1, hits give low values
# [56] = locus YOL136C, strain PFK27, hits give low values
# [57] = locus YOR061W, strain CKA2, hits give low values
# [58] = locus YOR119C, strain RIO1, hits give low values
# [59] = locus YOR231W, strain MKK1, hits give low values
# [60] = locus YOR329C, strain SCD5, hits give low values
# [61] = locus YPL031C, strain PHO85, hits give low values
# [62] = locus YPL153C, strain RAD53, hits give low values
# [63] = locus YPL204W, strain HRR25, hits give low values
# [64] = locus YPL209C, strain IPL1, hits give low values
# [65] = locus YPL256C, strain CLN2, hits give low values
# [66] = locus YPR025C, strain CCL1, hits give low values
# [67] = locus YPR106W, strain ISR1, hits give low values
# [68] = locus YPR111W, strain DBF20, hits give low values
# [69] = strain NNK1, hits give low values
# [70] = strain TSCII, hits give low values
structure (smiles),measurement,setting,value
O=C(NCCNc1ncc(Cl)cc1C(F)(F)F)C(F)(F)Sc1ccccc1,normalized growth,[1],0.982
same,normalized growth,[2],0.978
same,normalized growth,[3],0.975
same,normalized growth,[4],0.984
same,normalized growth,[5],0.979
same,normalized growth,[6],0.977
same,normalized growth,[7],0.992
same,normalized growth,[8],0.982
same,normalized growth,[9],0.981
same,normalized growth,[10],0.977
same,normalized growth,[11],0.987
same,normalized growth,[12],0.982
same,normalized growth,[13],0.991
same,normalized growth,[14],0.982
same,normalized growth,[15],0.996
same,normalized growth,[16],1.01
same,normalized growth,[17],1
same,normalized growth,[18],0.979
same,normalized growth,[19],0.984
same,normalized growth,[20],0.985
same,normalized growth,[21],0.996
same,normalized growth,[22],0.982
same,normalized growth,[23],0.991
same,normalized growth,[24],1.14
same,normalized growth,[25],0.994
same,normalized growth,[26],1.2 [resistant] (active)
same,normalized growth,[27],1.17
same,normalized growth,[28],1.19
same,normalized growth,[29],0.975
same,normalized growth,[30],0.986
same,normalized growth,[31],1.16
same,normalized growth,[32],0.934
same,normalized growth,[33],0.985
same,normalized growth,[34],0.989
same,normalized growth,[35],1.01
same,normalized growth,[36],1.19
same,normalized growth,[37],0.973
same,normalized growth,[38],0.991
same,normalized growth,[39],0.984
same,normalized growth,[40],0.973
same,normalized growth,[41],1.08
same,normalized growth,[42],0.979
same,normalized growth,[43],0.998
same,normalized growth,[44],0.986
same,normalized growth,[45],0.969
same,normalized growth,[46],0.984
same,normalized growth,[47],0.975
same,normalized growth,[48],0.983
same,normalized growth,[49],0.978
same,normalized growth,[50],0.984
same,normalized growth,[51],1.13
same,normalized growth,[52],0.989
same,normalized growth,[53],0.976
same,normalized growth,[54],0.972
same,normalized growth,[55],0.981
same,normalized growth,[56],1
same,normalized growth,[57],0.992
same,normalized growth,[58],1.02
same,normalized growth,[59],1.12
same,normalized growth,[60],0.985
same,normalized growth,[61],0.99
same,normalized growth,[62],1.01
same,normalized growth,[63],0.995
same,normalized growth,[64],0.983
same,normalized growth,[65],1.25 [resistant] (active)
same,normalized growth,[66],0.984
same,normalized growth,[67],0.982
same,normalized growth,[68],0.979
same,normalized growth,[69],0.993
same,normalized growth,[70],0.978
O=C(NCCNc1ncc(C(F)(F)F)cc1Cl)C(F)(F)Sc1ccccc1,normalized growth,[1],0.985
same,normalized growth,[2],0.983
same,normalized growth,[3],0.971
same,normalized growth,[4],0.973
same,normalized growth,[5],0.984
same,normalized growth,[6],0.977
same,normalized growth,[7],0.97
same,normalized growth,[8],0.976
same,normalized growth,[9],0.957
same,normalized growth,[10],0.988
same,normalized growth,[11],0.898
same,normalized growth,[12],0.986
same,normalized growth,[13],0.978
same,normalized growth,[14],0.982
same,normalized growth,[15],0.919
same,normalized growth,[16],0.828
same,normalized growth,[17],0.924
same,normalized growth,[18],0.982
same,normalized growth,[19],0.988
same,normalized growth,[20],0.972
same,normalized growth,[21],0.885
same,normalized growth,[22],0.989
same,normalized growth,[23],0.916
same,normalized growth,[24],0.978
same,normalized growth,[25],0.909
same,normalized growth,[26],0.99
same,normalized growth,[27],0.994
same,normalized growth,[28],1
same,normalized growth,[29],0.912
same,normalized growth,[30],0.974
same,normalized growth,[31],0.98
same,normalized growth,[32],0.914
same,normalized growth,[33],0.887
same,normalized growth,[34],0.974
same,normalized growth,[35],0.899
same,normalized growth,[36],0.989
same,normalized growth,[37],0.939
same,normalized growth,[38],0.91
same,normalized growth,[39],0.908
same,normalized growth,[40],0.984
same,normalized growth,[41],0.991
same,normalized growth,"locus YLR113W, strain HOG1, hits give low values",0.883
same,normalized growth,[42],0.916
same,normalized growth,[43],0.922
same,normalized growth,[44],0.876
same,normalized growth,[45],0.978
same,normalized growth,[46],0.907
same,normalized growth,[47],0.983
same,normalized growth,[48],0.978
same,normalized growth,[49],0.894
same,normalized growth,[50],0.985
same,normalized growth,[51],0.961
same,normalized growth,[52],0.983
same,normalized growth,[53],0.979
same,normalized growth,[54],0.905
same,normalized growth,[55],0.98
same,normalized growth,[56],0.893
same,normalized growth,[57],0.868
same,normalized growth,[58],0.966
same,normalized growth,[59],0.939
same,normalized growth,[60],0.987
same,normalized growth,[61],0.912
same,normalized growth,[62],0.907
same,normalized growth,[63],0.936
same,normalized growth,[64],0.975
same,normalized growth,[65],1
same,normalized growth,[66],0.98
same,normalized growth,[67],0.984
same,normalized growth,[68],0.968
same,normalized growth,[69],0.982
same,normalized growth,[70],0.982
